According to PubChem BioAssay (NCATS):
Inconclusive results are not listed. The source made the active and inactive calls. The call rests on the fitted dose curve; in most records, active means well fitted curve in the direction sought with a large enough effect; inconclusive means small, poorly fitted or top-dose-only effect, or another doubt; inactive means no such curve, though single readings can be large; an effect the other way counts as inactive or inconclusive.

Key:
[1] = Quantitative High-Throughput drug screen in 47 multiple myeloma cell lines against the NCATS MIPE library collection: KHM11_PLB cell viability assay (AID 1918962); further: nearly all actives have a fitted effect of over 35% in size
How it was run: (§1)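 Viability readout: CellTiter-Glo luminescence following 5 min room-temperature incubation with reagent. Prior exposure: 48 h, 37C, humidified 5% CO2, 500 cells per well.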

[2] = Quantitative High-Throughput drug screen in 47 multiple myeloma cell lines against the NCATS MIPE library collection: JIM3_ECACC cell viability assay (AID 1918963; further: nearly all actives have a fitted effect of over 35% in size)
How it was run: as §1

[3] = Quantitative High-Throughput drug screen in 47 multiple myeloma cell lines against the NCATS MIPE library collection: JIM1_ECACC cell viability assay (AID 1918964)
How it was run: (§2)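 We plated 500 myeloma cells per well, pinned in MIPE 4.0 compounds, and incubated for 48 hours at 37C. ATP was then quantified with CellTiter-Glo, with DMSO and media-only wells defining 100% and 0%.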

[4] = Quantitative High-Throughput drug screen in 47 multiple myeloma cell lines against the NCATS MIPE library collection: INA6_PLB cell viability assay (AID 1918965; further: nearly all actives have a fitted effect of over 55% in size)
How it was run: (§3)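 Approved and investigational drugs from MIPE 4.0 were added by pin tool to 500 cells per well. After 48 hours at 37C, ATP-based CellTiter-Glo luminescence indicated remaining viability.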

[5] = Quantitative High-Throughput drug screen in 47 multiple myeloma cell lines against the NCATS MIPE library collection: JJN3_DSMZ cell viability assay (AID 1918966; further: nearly all actives have a fitted effect of over 50% in size)
How it was run: as §2

[6] = Quantitative High-Throughput drug screen in 47 multiple myeloma cell lines against the NCATS MIPE library collection: H1112_PLB cell viability assay (AID 1918967; further: nearly all actives have a fitted effect of over 30% in size)
How it was run: as §2

[7] = Quantitative High-Throughput drug screen in 47 multiple myeloma cell lines against the NCATS MIPE library collection: KMS27_JCRB cell viability assay (AID 1918970); further: nearly all actives have a fitted effect of over 30% in size
How it was run: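 Viability inhibition screen, 48 h compound exposure, luminescent ATP read-out.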

[8] = Quantitative High-Throughput drug screen in 47 multiple myeloma cell lines against the NCATS MIPE library collection: KMS12BM_JCRB cell viability assay (AID 1918971); further: nearly all actives have a fitted effect of over 35% in size
How it was run: (§4)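 CellTiter-Glo luminescence (ATP) after 48 h compound exposure, 37C/5% CO2; 500 cells/well; MIPE 4.0 approved/investigational drugs pinned in; DMSO = 100%, media only = 0% viability.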

[9] = Quantitative High-Throughput drug screen in 47 multiple myeloma cell lines against the NCATS MIPE library collection: KMS12PE_JCRB cell viability assay (AID 1918972); further: nearly all actives have a fitted effect of over 30% in size
How it was run: as §3

[10] = Quantitative High-Throughput drug screen in 47 multiple myeloma cell lines against the NCATS MIPE library collection: KMS20_JCRB cell viability assay (AID 1918973); further: nearly all actives have a fitted effect of over 45% in size
How it was run: as §2

[11] = Quantitative High-Throughput drug screen in 47 multiple myeloma cell lines against the NCATS MIPE library collection: KMS21BM_JCRB cell viability assay (AID 1918974); conditions: ATP luminescence, 48 h; viability: at 45.8 µM (top of the series) unless noted
How it was run: as §2

[12] = Quantitative High-Throughput drug screen in 47 multiple myeloma cell lines against the NCATS MIPE library collection: KMS26_JCRB cell viability assay (AID 1918975); further: nearly all actives have a fitted effect of over 45% in size
How it was run: as §4

[13] = Quantitative High-Throughput drug screen in 47 multiple myeloma cell lines against the NCATS MIPE library collection: MMM1_PLB cell viability assay (AID 1918976); further: nearly all actives have a fitted effect of over 35% in size
How it was run: (§5)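 MIPE 4.0 approved/investigational drugs; 500 cells/well; 48 h 37 °C humidified 5% CO2; CTG luminescence readout; DMSO = 100%, media = 0% viability.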

[14] = Quantitative High-Throughput drug screen in 47 multiple myeloma cell lines against the NCATS MIPE library collection: MOLP8_DSMZ cell viability assay (AID 1918977); further: nearly all actives have a fitted effect of over 45% in size
How it was run: as §5

[15] = Quantitative High-Throughput drug screen in 47 multiple myeloma cell lines against the NCATS MIPE library collection: NCIH929_DSMZ cell viability assay (AID 1918978); further: nearly all actives have a fitted effect of over 35% in size
How it was run: as §5

[16] = Quantitative High-Throughput drug screen in 47 multiple myeloma cell lines against the NCATS MIPE library collection: OCIMY1_PLB cell viability assay (AID 1918979); further: nearly all actives have a fitted effect of over 35% in size
How it was run: as §5

[17] = Quantitative High-Throughput drug screen in 47 multiple myeloma cell lines against the NCATS MIPE library collection: MM1S_ATCC cell viability assay (AID 1918980); further: nearly all actives have a fitted effect of over 45% in size
How it was run: as §5

[18] = Quantitative High-Throughput drug screen in 47 multiple myeloma cell lines against the NCATS MIPE library collection: MM1R_ATCC cell viability assay (AID 1918981); further: nearly all actives have a fitted effect of over 35% in size
How it was run: as §5

[19] = Quantitative High-Throughput drug screen in 47 multiple myeloma cell lines against the NCATS MIPE library collection: LP1_DSMZ cell viability assay (AID 1918982); further: nearly all actives have a fitted effect of over 35% in size
How it was run: as §5

[20] = Quantitative High-Throughput drug screen in 47 multiple myeloma cell lines against the NCATS MIPE library collection: Karpas25_ECACC cell viability assay (AID 1918968; further: nearly all actives have a fitted effect of over 35% in size)
How it was run: as §2

Measured: Potency
Potency means the concentration at half of the fitted maximal effect.

CC(C)(C)c1cnc(CSc2cnc(NC(=O)C3CCNCC3)s2)o1
active: [1] 0.0743 µM | [2] 0.235 µM | [3] 0.0743 µM | [4] 0.235 µM | [5] 0.0833 µM | [6] 0.469 µM | [7] 0.209 µM | [8] 0.132 µM | [9] 0.526 µM | [10] 0.0743 µM | [11] 0.0662 µM | [12] 0.148 µM | [13] 0.105 µM | [14] 0.0833 µM | [15] 0.264 µM | [16] 1.66 µM | [17] 0.0662 µM | [18] 0.105 µM | [19] 0.105 µM

O=C(c1ccc(Nc2nccc(-c3cc4ccccc4s3)n2)cc1)N1CCC(N2CCCC2)CC1
active: [1] 3.72 µM | [2] 3.72 µM | [3] 4.69 µM | [4] 1.66 µM | [5] 16.6 µM | [6] 7.43 µM | [20] 4.18 µM | [7] 4.18 µM | [8] 13.2 µM | [9] 1.87 µM | [10] 1.32 µM | [11] 5.26 µM | [12] 16.6 µM | [13] 20.9 µM | [14] 13.2 µM | [15] 5.9 µM | [16] 20.9 µM | [17] 20.9 µM | [18] 16.6 µM | [19] 20.9 µM

CC1(O)CC(c2nc(-c3ccc4ccc(-c5ccccc5)nc4c3)c3c(N)nccn23)C1 (stereo unspecified)
active: [1] 4.18 µM | [2] 0.148 µM | [3] 0.0105 µM | [4] 6.62 µM | [5] 6.62 µM | [6] 23.5 µM | [7] 2.35 µM | [8] 16.6 µM | [9] 2.35 µM | [10] 1.18 µM | [12] 0.833 µM | [13] 0.209 µM | [15] 0.187 µM | [17] 0.132 µM | [19] 0.235 µM

CNC(=O)c1nn(C)c2c1C(C)(C)Cc1cnc(Nc3ccc(N4CCN(C)CC4)cc3)nc1-2
active: [1] 1.48 µM | [2] 3.72 µM | [3] 0.743 µM | [4] 0.743 µM | [5] 4.69 µM | [6] 4.69 µM | [20] 2.35 µM | [7] 0.662 µM | [9] 1.05 µM | [10] 2.96 µM | [11] 0.132 µM | [12] 13.2 µM | [13] 11.8 µM | [14] 1.87 µM | [15] 2.64 µM | [16] 5.26 µM | [17] 1.66 µM | [18] 3.32 µM | [19] 5.9 µM

O=C(C=Cc1cccc(S(=O)(=O)Nc2ccccc2)c1)NO
active: [1] 3.82 µM | [2] 5.4 µM | [3] 1.71 µM | [4] 0.762 µM | [5] 3.4 µM | [6] 5.4 µM | [20] 1.08 µM | [7] 2.7 µM | [8] 1.91 µM | [9] 1.36 µM | [10] 1.91 µM | [11] 0.54 µM | [12] 8.55 µM | [13] 10.8 µM | [14] 2.41 µM | [15] 3.03 µM | [16] 6.79 µM | [17] 1.91 µM | [19] 2.7 µM

COc1cc2c(NC3CCN(C(C)C)CC3)nc(C3CCCCC3)nc2cc1OCCCN1CCCC1
active: [1] 4.69 µM | [2] 8.33 µM | [3] 23.5 µM | [4] 3.72 µM | [5] 13.2 µM | [6] 9.35 µM | [20] 7.43 µM | [7] 7.43 µM | [8] 7.43 µM | [9] 6.62 µM | [10] 2.35 µM | [12] 6.62 µM | [13] 6.62 µM | [14] 7.43 µM | [15] 5.26 µM | [16] 7.43 µM | [17] 4.18 µM | [18] 6.62 µM | [19] 5.26 µM

O=C(Cc1ccc(-c2ccc(OCCN3CCOCC3)cc2)cn1)NCc1ccccc1
active: [1] 0.469 µM | [2] 0.0166 µM | [3] 0.0074 µM | [4] 0.0166 µM | [5] 0.132 µM | [6] 0.0187 µM | [20] 0.0418 µM | [8] 0.0372 µM | [9] 0.0148 µM | [12] 0.0833 µM | [13] 14.8 µM | [14] 0.0833 µM | [15] 0.0935 µM | [17] 0.132 µM | [18] 0.187 µM | [19] 0.0418 µM

COc1ccc(OC)c(-c2nnc3ccc(-c4ccc(OC)c(O[C@@H]5CCOC5)c4)nn23)c1
active: [1] 7.43 µM | [2] 8.33 µM | [3] 8.33 µM | [4] 5.9 µM | [5] 16.6 µM | [6] 13.2 µM | [7] 8.33 µM | [8] 10.5 µM | [9] 7.43 µM | [10] 5.26 µM | [11] 7.43 µM | [12] 20.9 µM | [13] 11.8 µM | [14] 9.35 µM | [15] 9.35 µM | [16] 20.9 µM | [17] 7.43 µM | [18] 8.33 µM | [19] 14.8 µM
